SKKanGAS inh – S. pyogenes SKKanGAS growth inhibitors in kanamycin, primary screen, streptokinase expression inhibitor project, SKKanGAS strain, BacTiter-Glo luminescence | 6 h | inhibition, % at 7.5 µM | 300,000 tested, 1.3% active | AID 1662, 2009;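 active = mean replicate score, as percent of positive control median, at least 50; inconclusive = mean below 50 but one replicate at or above 50; inactive = mean and every replicate below 50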;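 also: strain carries kanamycin resistance gene driven by streptokinase promoter and grows in 40 µg/ml kanamycin; loss of luminescence reflects streptokinase promoter inhibition or plain growth inhibition; 0% = median of DMSO wells and 100% = positive control at its reference dose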
Granule exo inh – LAMP-1 surface exposure blockers, TALL-104 cells – cell-based, flow cytometry, MLPCN library, primary screen | TALL-104 LAMP-1 surface exposure; cells stimulated with thapsigargin and PMA | inhibition, % at 10 µM | 360,000 tested, 0.66% active | AID 651702, 2012;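 active = inhibition above about 55%, limit read from the data; inconclusive = no clear call, values can overlap the other calls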
PP1 inh – PP1-alpha phosphatase inhibitors, primary screen, counter-screen for PP5 inhibitor project, biochemical, fluorescence, OMFP substrate, single point; purified PP1alpha; inhibition, % at 6.7 µM; 320,000 tested, 0.9% active; AID 2235, 2010;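 active = inhibition above the mean inhibition of all tested compounds plus 3 SD, computed separately for each screening campaign, cut at about 15% in these data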
PP5 inh – PP5 phosphatase inhibitors, primary screen, biochemical, fluorescence | inhibition, % at 6.7 µM | AID 1987, 2009 | purified PP5c, OMFP substrate fluorescence | Serine/threonine-protein phosphatase 5 (Homo sapiens), P53041 | 320,000 tested, 0.18% active;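 active = inhibition above the campaign's mean inhibition across all tested compounds plus 3 SD, cut at about 9.5% in these data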;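 also: 0% = DMSO only and 100% = 100 µM cantharidin control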
IDE cell activ – human IDE activators in live cells, primary screen, fluorescence polarization, HEK cells, FAbeta-B substrate. Insulin-degrading enzyme (Homo sapiens), P14735. FAbeta-B cleavage; 0% vehicle, 100% cell-free pure enzyme wells. activation, % at 5.96 µM. 340,000 tested, 0.073% active;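 active = activation above the mean of all tested compounds plus 3 SD, set per screening campaign, cut at about 17% in these data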
IDE cell inh – human IDE inhibitors in live cells, primary screen, fluorescence polarization, HEK cells, FAbetaB substrate; FAbetaB cleavage; AID 434962, 2010; 320,000 tested, 0.41% active; Insulin-degrading enzyme (Homo sapiens), P14735; inhibition, % at 5.59 µM;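 active = percent inhibition above the average of all tested compounds plus 3 SD, set per screening campaign, cut at about 16% in these data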;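 also: IDE supplied by intact live HEK cells; FP after avidin binding of uncleaved biotin substrate so inhibition keeps polarization high; 0% = DMSO wells and 100% = 60 µM reference IDE inhibitor Ii1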
Active calls of the source: *. Hits are enriched below; roughly 2.8% of the tested compounds scored in any of these assays.

`CCCCC[n+]1ccn(C2=C([O-])c3ccccc3C(=O)/C2=N\S(=O)(=O)c2ccccc2)c1` gave SKKanGAS inh 74*, Granule exo inh 4, PP1 inh 0, PP5 inh 0, IDE cell activ 5 and IDE cell inh -1.
COc1cc(OC)cc(-c2c(-c3cccs3)c3cc(-c4ccn[nH]4)ccc3n2C)c1 was read as Granule exo inh 7, PP1 inh 5, PP5 inh 1, IDE cell activ 2 and IDE cell inh -2.
For Cc1[nH]n(-c2ncc(-c3ccccc3)s2)c(=O)c1C(c1ccc(Cl)cc1)C(C#N)C#N (centres undefined) the results were SKKanGAS inh 61*, Granule exo inh -4, PP1 inh 4, PP5 inh 4, IDE cell activ -4 and IDE cell inh 5.
CCOc1ccc(CCNC(=O)c2ccc3c(c2)NC(=O)C2CCCN32)cc1OCC (centres undefined) was read as SKKanGAS inh 7, PP1 inh 1, PP5 inh 1 and IDE cell inh -1.
`Clc1ccc2nc(-c3ccco3)c(Cc3ccccc3)n2c1` gave Granule exo inh 46.
Screening CCCCCCCCNS(=O)(=O)CCNC1CC1 returned Granule exo inh -6 and IDE cell activ -2.
For COc1ccc(C(=O)/C=C/c2ccc(O)cc2)c(O)c1CC=C(C)C the results were SKKanGAS inh 89*, Granule exo inh 0, PP1 inh 1, PP5 inh 3, IDE cell activ 3 and IDE cell inh -1.
For COc1cc(N=Nc2ccc(Br)cc2)cc(C=O)c1O the results were Granule exo inh 105*.
For O=[N+]([O-])c1cccc(Cl)c1NCCNc1ncc(C(F)(F)F)cc1Cl the results were SKKanGAS inh 1, Granule exo inh -1, PP1 inh 3, PP5 inh 4, IDE cell activ 73* and IDE cell inh 7.
C=C(C)Cn1c(SCC#N)nc2ccccc2c1=O was read as SKKanGAS inh 16, Granule exo inh -2, PP1 inh 2, PP5 inh -1, IDE cell activ -1 and IDE cell inh -1.
For N[C@@H](C(=O)N[C@@H]1C(=O)N2C(C(=O)O)=C(Cl)CS[C@H]12)c1ccccc1 the results were SKKanGAS inh 105*, Granule exo inh 2, PP1 inh -2, PP5 inh 0, IDE cell activ 2 and IDE cell inh 2.
COc1ccc(CNc2nc3ccccc3n2CCN2CCOCC2)cc1 was read as SKKanGAS inh 1, Granule exo inh -3, PP1 inh 0, PP5 inh 0, IDE cell activ 18* and IDE cell inh -2.
Screening Cc1c(C(=O)Nc2nc(-c3ccccn3)cs2)oc2ccccc12 returned Granule exo inh -3, PP1 inh 16*, PP5 inh 2, IDE cell activ 2 and IDE cell inh 7.
`CCOC(=O)N1CCN(S(=O)(=O)c2ccc(C(=O)Nc3sc4c(c3C(N)=O)CCN(CC)C4)cc2)CC1` gave SKKanGAS inh -3, Granule exo inh 2, PP1 inh 1, PP5 inh 1, IDE cell activ 5 and IDE cell inh 9.
Cc1c2cnn(CC(=O)N3CCOCC3)c(=O)c2c(C)n1Cc1ccccc1F was read as SKKanGAS inh 6, Granule exo inh 4, PP1 inh 0, PP5 inh 1, IDE cell activ 5 and IDE cell inh 0.
For CC(C)CC1NC(=O)c2cc3ccccc3cc2-n2c1nc1ccc(F)cc1c2=O (centres undefined) the results were Granule exo inh -1.
For COC(=O)C1(C)NC(c2cccc(C)c2)C2C(=O)N(c3ccccc3)C(=O)C21 (centres undefined) the results were Granule exo inh -4.
For CC12CCC(C/C1=N\N=C1\NC(=O)/C(=C\c3cccc(Br)c3)S1)C2(C)C (centres undefined) the results were SKKanGAS inh 104*, Granule exo inh -3, PP1 inh 11, PP5 inh 6, IDE cell activ 3 and IDE cell inh 9.
CCOC(=O)c1c(-c2ccc(-c3ccccc3)cc2)csc1NC(=O)CNCCN(C)C was read as SKKanGAS inh 112*, Granule exo inh -7, PP1 inh 6, PP5 inh 2, IDE cell activ 1 and IDE cell inh -6.
`CC1=NN2C(=N)/C(=C\c3cc(C)n(-c4ccccc4)c3C)C(=O)N=C2S1` gave SKKanGAS inh 10, Granule exo inh -1, PP1 inh -3, PP5 inh 1, IDE cell activ 3 and IDE cell inh 6.
`Cc1ccc(N(CC(=O)NCCc2ccccc2)S(=O)(=O)c2c(C)noc2C)cc1` gave SKKanGAS inh -3, Granule exo inh -1, PP1 inh -4, PP5 inh 5, IDE cell activ 4 and IDE cell inh -2.
`CC(=O)N1CC[n+]2c(-c3ccc(Cl)cc3Cl)csc21` gave SKKanGAS inh 5, Granule exo inh 8, PP1 inh 2, PP5 inh 0, IDE cell activ -6 and IDE cell inh 17*.
For Cc1[nH]n(-c2ccc(Br)cc2)c(=O)c1/C=N/NC(=O)c1ccccc1 the results were SKKanGAS inh 90*, Granule exo inh 9 and IDE cell activ 5.
Screening Cc1ncc(CO)c(/C=N/NC(=S)Nc2ccc(Cl)c(Cl)c2)c1O returned SKKanGAS inh 66*, Granule exo inh 2, PP1 inh 1, PP5 inh 4, IDE cell activ -1 and IDE cell inh 3.

Screening data deposited in PubChem BioAssay by several laboratories.
